From PubChem BioAssay
HCMV inh – qHTS Assay for inhibitors of the human cytomegalovirus (HCMV) | HFF cells, HCMV-luciferase reporter, 72 h; hits give low values | activity change, negative = inhibition, % at 57.5 µM | 410,000 tested, 4.5% active; in the data active = activity change below about -60%; inconclusive = no clear call, values can overlap the other calls; inactive = above about -39%
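HFF cells seeded 16 h at 37C, treated with compounds, infected with luciferase-reporter HCMV at MOI 1 PFU/cell; luciferase read at 72 h post infection, normalized to buffer-only and Salinomycin controls.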
FMDV antiviral – High Throughput Screening for Foot and Mouth Disease Virus Antivirals; FMDV antiviral cell-based qHTS; 410,000 tested, 1.2% active; Potency, µM (series often up to 57.9 µM), without a hit: at the highest dose activity change, negative = inhibition, usual class: inhibitors; calls by dose curve; tested in HEK293T cells; also: read-out not given here; potency is read from the fitted curve at half-maximal effect; nearly all actives have a fitted effect of over 45% in size
HCV inh – qHTS Assay for Inhibitors of Hepatitis C Virus (HCV); 340,000 tested, 3.4% active; Huh7.5.1 HCVcc-Cre infection, luciferase reporter, 44 h; AID 651820, 2012; Potency, µM (top dose mostly 41.8 µM), without a hit: at the highest dose activity change, negative = inhibition, usual class: inhibitors; also: potency is read from the fitted curve at half-maximal effect
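HCVcc-Cre virus at an moi near 0.5 was added right after compound to cells cultured 4 h from seeding (1,000 cells/well). Luciferase activity was determined 44 h later, 15 min after substrate addition at RT.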
AmpC inh no detg – qHTS Inhibitors of AmpC Beta-Lactamase (assay without detergent) | P00811 | 330,000 tested, 0.52% active | AmpC nitrocefin hydrolysis, absorbance 480 nm, 0.0001% Triton | Potency, µM (series often up to 57.1 µM), inactives show at the highest dose activity change, negative = inhibition, usual class: inhibitors | AID 485341, 2010;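 also: potency is read from the fitted curve at half-maximal effect; plate controls were no compound for no effect and no enzyme for full effect; nearly all actives have a fitted effect of over 20% in size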
Target sequence (P00811 whole entry, looked up): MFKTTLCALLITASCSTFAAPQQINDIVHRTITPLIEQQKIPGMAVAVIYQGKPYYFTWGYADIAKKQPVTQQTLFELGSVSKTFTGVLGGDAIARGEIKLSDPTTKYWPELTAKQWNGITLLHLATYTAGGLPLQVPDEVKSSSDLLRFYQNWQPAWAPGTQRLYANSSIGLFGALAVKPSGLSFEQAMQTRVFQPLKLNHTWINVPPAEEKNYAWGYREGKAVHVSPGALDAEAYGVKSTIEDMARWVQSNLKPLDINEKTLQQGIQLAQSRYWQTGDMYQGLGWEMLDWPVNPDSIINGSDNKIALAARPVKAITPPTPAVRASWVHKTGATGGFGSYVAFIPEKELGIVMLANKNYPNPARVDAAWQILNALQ
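20 mM phosphate pH 7.0 + 0.01% (detergent screen) or 0.0001% Triton X-100; 5.3 nM AmpC reagent; cpd preinc 15 min RT; nitrocefin (800 uM stock) to start; A480 q20 s × 4 min; Activity was normalised to no-enzyme and no-compound control wells.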
AmpC detergent – qHTS Inhibitors of AmpC Beta-Lactamase (assay with detergent); Potency, µM (top dose mostly 114 µM), for inactives: at the top dose activity change, negative = inhibition, hits mostly inhibitors; AmpC hydrolysis of nitrocefin, absorbance 480 nm, 0.01% Triton; 370,000 tested, 0.041% active; P00811;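 also: potency is read from the fitted curve at half-maximal effect; 0% = no-compound wells and -100% = no-enzyme wells; nearly all actives have a fitted effect of over 25% in size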
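AmpC (5.3 nM in the dispensed reagent) in 20 mM phosphate pH 7.0 with 0.01% (detergent screen) or 0.0001% Triton X-100 was preincubated with compounds for 15 min at room temperature. Nitrocefin was then added from an 800 uM solution, and hydrolysis was followed at 480 nm.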
Starred values were filed as active, the others as inactive; ? = inconclusive; · = not tested or not shown; + = active, no number; [ ] = dose if it differs, or a comment. Sampled rows, rich in hits. Any-hit rate of the full collection: about 7.3%. Unless noted, calls follow the shape of the dose curve; as a rule, active = well fitted curve in the direction sought with a large enough effect; inconclusive = small, poorly fitted or top-dose-only effect, or another doubt; inactive = no such curve, though single readings can be large; an effect the other way counts as inactive or inconclusive. Unless noted, % is scaled to controls: 0 for no effect and ±100 for the full control effect.

SMILES	HCMV inh	FMDV antiviral	HCV inh	AmpC inh no detg	AmpC detergent
NS(=O)(=O)c1ccc(CCNC(=O)c2ccccc2OCc2ccc(F)cc2)cc1	?	-4.0%	?	11.2µM*	?
COc1cccc(/C=N/NC(=O)C(=O)Nc2ccccc2OC(F)(F)C(F)F)c1O	-93.5*	-27.5%	?	-26.7%	-12.0%
CCOc1ccc(CCNC(=O)c2cc3c(=O)n(C)c4ccccc4c3s2)cc1OCC	-2.2	-11.1%	·	·	0.1%
O=C(O)CCNS(=O)(=O)c1cccc2nsnc12	-33.8	-22.5%	11.8%	-7.9%	?
CN1C(=O)C(O)(CC(=O)/C=C/c2ccco2)c2ccccc21 (stereo not given)	-28.0	-21.4%	5.3%	-24.9%	-1.5%
Cc1ccc(NC(=O)N2CCc3cc(S(=O)(=O)N4CCC(C)CC4)ccc32)cc1F	67.6	3.8%	·	·	-5.3%
O=C(COc1ccc(Cl)cc1Cl)N/N=C/c1ccc[nH]1	-39.8	18.6%	6.31µM*	-27.4%	2.1%
CC[C@@H](C)[C@@H](N)C1=N[C@H](C(=O)N[C@@H](CC(C)C)C(=O)N[C@@H](CCC(=O)O)C(=O)N[C@@H](C(=O)N[C@@H]2CCCCNC(=O)[C@@H](CC(N)=O)NC(=O)[C@@H](CC(=O)O)NC(=O)[C@@H](Cc3cnc[nH]3)NC(=O)[C@@H](Cc3ccccc3)NC(=O)[C@@H]([C@H](C)CC)NC(=O)[C@@H](CCCN)NC2=O)[C@@H](C)CC)CS1	·	-8.4%	·	·	·
CCc1cc(=O)[nH]c(-n2[nH]c(-c3ccccc3)cc2=O)n1	-29.1	8.9%	-0.9%	-45.0%	-3.3%
O=C(c1ccc2c(=O)n(-c3ccccc3)c(=S)[nH]c2c1)N1CCCCC1	-92.4*	?	?	86.9%	-6.8%
COc1ccc(-c2noc(CCCC(=O)Nc3ccc(C(N)=O)cc3)n2)cc1	-89.7*	?	-2.1%	-18.3%	2.8%
COc1ccc(OC(C)C(=O)N(C)Cc2nc(-c3ccc(C)cc3)no2)cc1 (stereo not given)	-32.3	?	14.1µM*	49.5%	-23.5%
O=C(NC1CCCC1)C(c1ccc(F)cc1)N(Cc1ccccc1Cl)C(=O)CCl (stereo not given)	-21.1	28.2µM*	?	3.5%	-11.1%
O=C1C2=C(Nc3ccccc3SC2c2ccccc2C(F)(F)F)c2ccccc21 (stereo not given)	-93.6*	-1.0%	·	·	17.4%
Cn1c(=O)c2c(nc(SCc3ccccc3)n2Cc2ccc(Cl)cc2)n(C)c1=O	-18.8	?	?	-18.4%	-11.3%
COC(=O)[C@]12C[C@H](CC(=O)N3CCOCC3)C(=O)N(Cc3ccc4c(c3)OCO4)C1=C[C@H](C(C)(C)C)O[C@@H]2C	37.7	·	·	·	·
COc1nc(N(C)S(=O)(=O)c2ccc(C)cc2)nc(C)c1Cl	-60.9*	-7.6%	?	-8.3%	-14.0%
COc1ccc(-n2nnnc2C(c2cc3ccccc3o2)N2CCN(C/C=C/c3ccccc3)CC2)cc1 (stereo not given)	13.2	-14.5%	·	·	·
COc1ccc2ncc3c(-c4ccc(C)c(C)c4)nn(CC(=O)Nc4ccccc4)c3c2c1	-92.3*	8.7%	·	·	6.8%
Cc1nc2ccccc2c(=O)n1NC(=O)c1c(F)cccc1F	-68.7*	-18.5%	2.2%	-17.4%	1.7%
Cc1ccc(S(=O)(=O)N(C)CC(=O)N2CCN(Cc3ccc4c(c3)OCO4)CC2)cc1	-2.6	-15.1%	?	115.0%	-7.0%
O=C(Nc1ccccc1)C1CCCN1C(=O)Nc1ccccc1[N+](=O)[O-] (stereo not given)	-61.5*	-11.8%	-13.7%	-13.2%	-9.6%
Cc1ccc(CNC(=O)C2CCN(S(=O)(=O)c3ccc4c(c3)CCCN4C(=O)C3CCC3)CC2)cc1	9.4	?	·	·	5.1%
COCC(C)n1c(SCC(=O)Nc2c(C)n(C)n(-c3ccccc3)c2=O)nc2ccccc2c1=O (stereo not given)	0.4	-25.3%	-11.2%	4.4%	·
CC(C)c1ccc(Nc2cc3c(cn2)cc(-c2ccccc2)n3C)cc1	-21.3	·	·	·	·
SMILES	HCMV inh	FMDV antiviral	HCV inh	AmpC inh no detg	AmpC detergent
Cc1ccc(C(=O)Nc2ccccc2N2CCOCC2)cc1S(=O)(=O)N1CCOCC1	-12.5	-15.2%	-37.7%	83.0%	-6.3%
CCN(CC)c1nc(-c2ccccc2)ncc1S(=O)(=O)c1ccc(C)cc1	5.9	-8.6%	7.08µM*	-4.0%	6.1%
O=C(Nc1cccc(C(=O)Nc2ccc(Cl)cn2)c1)c1ccccc1	4.7	1.9%	12.6µM*	-27.0%	-0.8%
COCc1cc(C)nc2sc3c(c12)NC(c1ccccc1C(=O)O)N(c1ccc(OC)cc1)C3=O (stereo not given)	11.5	9.9%	·	·	28.6%
Cc1ccc(C)c(NC(=O)CSc2ncc3c(n2)-c2ccc(Cl)cc2N(C)S3(=O)=O)c1	41.8	-24.9%	·	·	-7.7%
COc1ccc(F)c(CN2CCOc3ccc(CN4CCC(O)(c5cccnc5)CC4)cc3C2)c1	·	-13.8%	·	·	·
CC(=O)c1c(C)[nH]c(C(=O)CSc2nnc(-c3cccs3)n2Cc2ccccc2)c1C	-13.1	-27.7%	2.82µM*	28.7%	0.3%
C#CCN(C[C@H]1[C@H](OC(=O)Nc2cccs2)[C@H](OC(=O)Nc2cccs2)CN(C(=O)OC(C)C)N1C(=O)OC(C)C)S(=O)(=O)c1ccc(C)cc1	-79.0*	·	·	·	·
CC(Sc1nnnn1-c1ccc(O)cc1)C(=O)NNC(=O)c1ccc(F)cc1 (stereo not given)	0.1	-7.0%	7.08µM*	-23.5%	-8.8%
CC[C@]12C(=O)N(C)C[C@H]([C@@H]3C(=O)N(C)C(=O)[C@@H]31)N2C(=O)c1ccc(C)cc1	-2.5	-6.3%	14.1%	·	·
Cc1cccc(C)c1-n1nnnc1C(c1ccnc2ccccc12)N1CCN(C(=O)OCc2ccccc2)CC1 (stereo not given)	5.5	-23.8%	·	·	·
COc1ccccc1CC(=O)Nc1ccc(-c2noc(COc3ccc(Cl)c(C)c3)n2)cc1	-67.0*	-22.9%	-13.7%	-15.7%	-11.6%
CC(=O)Nc1sc(N/N=C\c2ccccc2Cl)nc1-c1cccs1	-83.4*	20.2%	-17.6%	-7.5%	-10.7%
O=C(NCC(c1ccccc1Cl)N1CCCC1)c1ccc(N2CCCC2=O)cc1 (stereo not given)	-1.6	16.2%	?	16.9%	8.9%
CC(=O)N[C@@H](CSC/C=C(\C)CC/C=C(\C)CC/C=C(\C)CCC=C(C)C)C(=O)O	·	-20.9%[6.7 µM]	·	·	·
COc1ccc(Cl)cc1NC(=O)c1ccc2nc(Cc3ccccc3)oc2c1	-32.6	-19.6%	·	·	20.5%
C[C@H](O)[C@@H]1C(=O)N2CCc3ccc(N4CCN(C)CC4)cc3[C@@H]2C[C@@H]1N(C)C(=O)Nc1cc(Cl)cc(Cl)c1	-3.9	-3.8%	?	·	·
COc1ccc(/C=C/C(=O)c2c(C)cc(C)[nH]c2=O)c2ccccc12	-99.6*	-25.0%	11.2µM*	23.6%	-12.2%
O=C(Cn1cncn1)N1CCOc2ccc(CN3CCN(c4ccccc4)CC3)cc2C1	·	-4.8%	·	·	·
Cc1cccc2[nH]c3c(N4CC=C(c5ccc(F)cc5)CC4)ncnc3c12	?	39.8µM*	12.6µM*	-29.7%	13.5%
C[C@H](O)[C@@H]1C(=O)N2CCc3ccc(-c4ccccc4)cc3[C@@H]2C[C@@H]1N(C)C(=O)Nc1cc(Cl)cc(Cl)c1	24.5	-25.0%	11.2µM*	·	·
Cc1cc(NC(=O)c2ccc(NC(=O)C3CCCO3)cc2)ccc1Br (stereo not given)	-73.6*	?	-1.5%	1.3%	-10.2%
Cc1c(C(=O)N2CCCCC2)c(S(=O)(=O)N2CCC(C)CC2)c(C)n1C	+	4.2%	31.0%	10.7%	-16.4%
